For 30 sequences, binding signal results are on record in publication PMC11006913.

Chain of PRRX1 (P54821 80-166): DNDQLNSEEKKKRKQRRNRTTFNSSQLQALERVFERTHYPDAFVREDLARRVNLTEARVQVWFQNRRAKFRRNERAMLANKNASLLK

The first experiment addresses PRRX1 (Homo sapiens, UniProt P54821 80-166). The experiment is described as follows: PBM; 200 nM protein, PBS. The following applies: dsDNA, one strand shown.
On to ATACCTAA, for which the binding signal was 11.2 upbm affinity estimate (log intensity, higher = more binding, comparable within an allelic series).

For the sequence AATATCAA, the binding signal was 11.7 upbm affinity estimate (log intensity, higher = more binding, comparable within an allelic series).

For the sequence TGATGAAA, the binding signal was 11.1 upbm affinity estimate (log intensity, higher = more binding, comparable within an allelic series).

On to ATTGAATG, for which the binding signal is 11.6 upbm affinity estimate (log intensity, higher = more binding, comparable within an allelic series).

Turning to AAATACGA, the binding signal is 11 upbm affinity estimate (log intensity, higher = more binding, comparable within an allelic series).

Take AATGTAAC: the binding signal is 11.3 upbm affinity estimate (log intensity, higher = more binding, comparable within an allelic series).

In the case of TACATCAA, the binding signal was 11.1 upbm affinity estimate (log intensity, higher = more binding, comparable within an allelic series).

Turning to GGCTATAA, the binding signal is 11.4 upbm affinity estimate (log intensity, higher = more binding, comparable within an allelic series).

As for AAATATTC, the binding signal was 11.3 upbm affinity estimate (log intensity, higher = more binding, comparable within an allelic series).

As for AATCAGCA, the binding signal is 12 upbm affinity estimate (log intensity, higher = more binding, comparable within an allelic series).

ACAATTCT: the binding signal was 10.5 upbm affinity estimate (log intensity, higher = more binding, comparable within an allelic series).

With AAAAGAAT, the binding signal is 11 upbm affinity estimate (log intensity, higher = more binding, comparable within an allelic series).

The target of the next experiment is HOXB6 (Homo sapiens, UniProt P17509 132-218). The experiment is described as follows: PBM; 200 nM protein, PBS. The following applies: dsDNA, one strand shown.
Chain of HOXB6 (P17509 132-218): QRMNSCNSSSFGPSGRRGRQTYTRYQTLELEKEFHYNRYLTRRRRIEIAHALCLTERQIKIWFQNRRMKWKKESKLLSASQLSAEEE
As for ATCATAAT, the binding signal was 11.2 upbm affinity estimate (log intensity, higher = more binding, comparable within an allelic series).

For AAATAAAC, the binding signal is 10.5 upbm affinity estimate (log intensity, higher = more binding, comparable within an allelic series).

Consider AAGATTTA, for which the binding signal was 10 upbm affinity estimate (log intensity, higher = more binding, comparable within an allelic series).

In the case of CATTATGA, the binding signal is 11 upbm affinity estimate (log intensity, higher = more binding, comparable within an allelic series).

In the case of ATGTAATC, the binding signal was 10.5 upbm affinity estimate (log intensity, higher = more binding, comparable within an allelic series).

Consider ATATACGA, for which the binding signal was 9.93 upbm affinity estimate (log intensity, higher = more binding, comparable within an allelic series).

Turning to AATGTACA, the binding signal is 10.3 upbm affinity estimate (log intensity, higher = more binding, comparable within an allelic series).

On to CTATTTTA, for which the binding signal was 10.5 upbm affinity estimate (log intensity, higher = more binding, comparable within an allelic series).

TGTAAACA: the binding signal was 10 upbm affinity estimate (log intensity, higher = more binding, comparable within an allelic series).

As for GGTTAATA, the binding signal was 10.9 upbm affinity estimate (log intensity, higher = more binding, comparable within an allelic series).

As for ATAATGTG, the binding signal is 11.1 upbm affinity estimate (log intensity, higher = more binding, comparable within an allelic series).

On to ACATATCT, for which the binding signal was 10 upbm affinity estimate (log intensity, higher = more binding, comparable within an allelic series).

For the sequence AGTATCTA, the binding signal is 10.2 upbm affinity estimate (log intensity, higher = more binding, comparable within an allelic series).

GCATAGTA: the binding signal is 9.78 upbm affinity estimate (log intensity, higher = more binding, comparable within an allelic series).

Take ATTAGCGC: the binding signal is 10.6 upbm affinity estimate (log intensity, higher = more binding, comparable within an allelic series).

On to ACAAATTG, for which the binding signal was 10.4 upbm affinity estimate (log intensity, higher = more binding, comparable within an allelic series).

Take TACTACGA: the binding signal was 10.1 upbm affinity estimate (log intensity, higher = more binding, comparable within an allelic series).

For ATTTTTTA, the binding signal was 10.4 upbm affinity estimate (log intensity, higher = more binding, comparable within an allelic series).
